# Assay results reported in PubChem BioAssay (NCATS).
# Records with an inconclusive call do not appear. Entries that show only a call come without a potency. Active and inactive are the calls of the source. Unless noted, the call rests on the fitted dose curve; in most records, active means well fitted curve in the direction sought with a large enough effect; inconclusive means small, poorly fitted or top-dose-only effect, or another doubt; inactive means no such curve, though single readings can be large; an effect the other way counts as inactive or inconclusive.
# What was measured:
# [1] = target: Aldehyde dehydrogenase, mitochondrial (Homo sapiens) (UniProt P05091); experiment: qHTS for Inhibitors of the Aldehyde Dehydrogenase Family (ALDH2) Confirmatory screens (AID 2061303; active means well fitted inhibition curve with a large enough effect; title and protocol of this record describe different tests; further: nearly all actives have a fitted effect of over 45% in size; further: potency means the concentration at half of the fitted maximal effect)
# [2] = target: Aldehyde dehydrogenase, mitochondrial (Homo sapiens) (UniProt P05091); experiment: qHTS for Inhibitors of the Aldehyde Dehydrogenase Family (ALDH2) Primary screen (AID 2061308); further: nearly all actives have a fitted effect of over 55% in size
# [3] = target: Retinaldehyde dehydrogenase 3 (Homo sapiens) (UniProt P47895); experiment: qHTS for Inhibitors of the Aldehyde Dehydrogenase Family (ALDH1A3) Primary screen (AID 2061315)
# [4] = target: Aldehyde dehydrogenase 1A1 (Homo sapiens) (UniProt P00352); experiment: qHTS for Inhibitors of the Aldehyde Dehydrogenase Family (ALDH1A1) Confirmatory screens (AID 2061316); further: nearly all actives have a fitted effect of over 65% in size; further: potency means the concentration at half of the fitted maximal effect
# [5] = target: Retinaldehyde dehydrogenase 3 (Homo sapiens) (UniProt P47895); experiment: qHTS for Inhibitors of the Aldehyde Dehydrogenase Family (ALDH1A3) Confirmatory screens (AID 2061311); further: nearly all actives have a fitted effect of over 60% in size; further: potency means the concentration at half of the fitted maximal effect
# [6] = target: Retinal dehydrogenase 2 (Homo sapiens) (UniProt O94788); experiment: qHTS for Inhibitors of the Aldehyde Dehydrogenase Family (ALDH1A2) Confirmation screens (AID 2061314); further: nearly all actives have a fitted effect of over 65% in size; further: potency means the concentration at half of the fitted maximal effect
# [7] = target: Retinaldehyde dehydrogenase 3 (Homo sapiens) (UniProt P47895); experiment: qHTS for Inhibitors of the Aldehyde Dehydrogenase Family (ALDH1A3) Validation screen (AID 2061312); further: potency means the concentration at half of the fitted maximal effect; nearly all actives have a fitted effect of over 45% in size
smiles,measurement,setting,value
O=C(Nc1ccc2c(c1)OCO2)Nc1nnc(-c2ccncc2)s1,Potency,[1],inactive
same,Potency,[2],inactive
same,Potency,[3],inactive
same,Potency,[4],inactive
COc1ccc(N2CCN(C(=S)Nc3cc(C)ccn3)CC2)cc1,Potency,[1],10.1 µM (active)
same,Potency,[5],22.5 µM (active)
same,Potency,[6],12.7 µM (active)
same,Potency,[4],3.18 µM (active)
CC(=O)Nc1sc2c(c1-c1nc3ccccc3s1)CN(C1COC1)C2,Potency,[1],12.7 µM (active)
same,Potency,[5],8.96 µM (active)
same,Potency,[6],8.96 µM (active)
same,Potency,[3],inactive
same,Potency,[4],2.52 µM (active)
CCOc1ccc(CCNC(=O)c2ccc(N3N=C(C)CC3=O)cc2)cc1OCC,Potency,[1],1.26 µM (active)
same,Potency,[5],0.1 µM (active)
same,Potency,[6],0.896 µM (active)
same,Potency,[3],inactive
same,Potency,[4],0.896 µM (active)
COc1cccc(N2CCN(c3nc(C(=O)NCc4cccc(C)c4)cs3)CC2)c1,Potency,[1],inactive
same,Potency,[5],inactive
same,Potency,[6],inactive
Cn1nnnc1Sc1ncnc2scc(-c3ccc([N+](=O)[O-])cc3)c12,Potency,[1],inactive
same,Potency,[2],inactive
same,Potency,[3],inactive
CC(C)c1ccc(S(=O)(=O)c2cnc(SCC(=O)Nc3ccc4c(c3)OCCO4)[nH]c2=O)cc1,Potency,[1],inactive
same,Potency,[5],inactive
same,Potency,[6],10.1 µM (active)
same,Potency,[3],inactive
CCN(CC)c1nc2ccccc2nc1C(=O)Nc1ccc(C(C)=O)cc1,Potency,[1],inactive
same,Potency,[5],inactive
same,Potency,[6],inactive
same,Potency,[4],inactive
O=C(Nc1cccc(-c2nn3c(=O)cc(N4CCNCC4)nc3s2)c1)c1ccncc1,Potency,[1],7.08 µM (active)
same,Potency,[5],28.2 µM (active)
same,Potency,[6],14.1 µM (active)
same,Potency,[3],inactive
same,Potency,[4],3.18 µM (active)
Cc1ccc(-n2nc(C)c3c(C(=O)Nc4ccc(Br)c(C)c4)cc(C)nc32)cc1,Potency,[1],inactive
same,Potency,[5],inactive
same,Potency,[6],inactive
CCn1cc2nc(SCc3ccc(F)cc3)n(CCc3ccccc3)c(=O)c2n1,Potency,[1],14.1 µM (active)
same,Potency,[5],0.562 µM (active)
same,Potency,[6],7.94 µM (active)
same,Potency,[4],inactive
Cc1ccc(NC(=O)c2cc(-c3ccc(Br)s3)nc3ccccc23)cc1F,Potency,[1],inactive
same,Potency,[5],inactive
same,Potency,[6],inactive
same,Potency,[4],inactive
CCOc1ccc(NC(=O)N2CCN(c3ccc(Cl)c(Cl)c3)CC2)cc1,Potency,[1],inactive
same,Potency,[5],inactive
same,Potency,[6],inactive
same,Potency,[4],inactive
CCc1cc(N2CCOC(c3ccc4cc(OC)ccc4c3)C2)nc(C)n1 (stereo not given),Potency,[1],inactive
same,Potency,[5],inactive
same,Potency,[6],inactive
same,Potency,[4],inactive
CC1(C)CCC(C)(C)c2cc3c(cc21)Sc1ccccc1N=C3c1ccc(C(=O)O)cc1,Potency,[1],inactive
same,Potency,[5],inactive
same,Potency,[7],6.31 µM (active)
same,Potency,[6],inactive
same,Potency,[3],inactive
O=C(Nc1ccc([S+](=O)([O-])Nc2nccs2)cc1)c1ccccn1,Potency,[1],inactive
same,Potency,[2],inactive
same,Potency,[3],inactive
same,Potency,[4],inactive
COc1ccc(Cn2c(=O)[nH]c3cc(C(=O)N4CCN(c5ccccc5)CC4)ccc3c2=O)cc1,Potency,[1],inactive
same,Potency,[5],inactive
same,Potency,[6],inactive
same,Potency,[4],inactive
Cc1nc(CNc2ncnc3ccc(-c4ccoc4C)cc23)cs1,Potency,[1],inactive
same,Potency,[2],inactive
same,Potency,[3],inactive
O=c1[nH]c2ccc(NCc3ccc(-c4ccc(F)cc4)o3)cc2[nH]1,Potency,[1],0.914 µM (active)
same,Potency,[5],inactive
same,Potency,[6],inactive
CCOC(=O)c1ccc(N2CCN(c3cccc(Cl)c3)CC2)c(NC(=O)Nc2ccc(Cl)cc2)c1,Potency,[1],inactive
same,Potency,[5],inactive
same,Potency,[6],inactive
same,Potency,[4],inactive
COc1cccc(-c2cccc(C(=O)N3CCN(C(=O)Nc4ccccc4)CC3)c2)c1,Potency,[1],inactive
same,Potency,[5],inactive
same,Potency,[6],inactive
COc1ccccc1Nc1cc2ccccc2c(=O)[nH]1,Potency,[1],inactive
same,Potency,[5],0.318 µM (active)
same,Potency,[6],inactive
N#Cc1nc(NCC(F)F)nc(Nc2cc(F)cc(F)c2)n1,Potency,[1],inactive
same,Potency,[2],inactive
same,Potency,[3],inactive
same,Potency,[4],inactive
NCCCNc1ncnc2ccc(-c3ccc4c(c3)OCO4)cc12,Potency,[1],inactive
same,Potency,[2],inactive
same,Potency,[4],11.3 µM (active)
Cc1cc(C)nc(NC(=C(C#N)C#N)N2CCN(c3cccc(C(F)(F)F)c3)CC2)c1,Potency,[1],14.2 µM (active)
same,Potency,[2],inactive
same,Potency,[3],inactive
COc1ccc(CN(Cc2ccccc2)C(=O)c2ccccc2N)cc1COc1ccc(NC(C)=O)cc1,Potency,[1],inactive
same,Potency,[2],inactive
same,Potency,[3],inactive
Cc1ccc(NC(=O)N2CCN(c3ccc(Cl)c(Cl)c3)CC2)cc1,Potency,[1],inactive
same,Potency,[5],inactive
same,Potency,[6],inactive
same,Potency,[4],inactive
COc1ccc(NC(c2nnc(-c3ccccc3)o2)c2ccccc2F)cc1Cl (stereo not given),Potency,[1],inactive
same,Potency,[5],inactive
same,Potency,[6],inactive
same,Potency,[4],inactive
CN(c1ccccc1)c1ccc(CNc2nn3c(=O)c4ccccc4nc3s2)cc1,Potency,[1],11.2 µM (active)
same,Potency,[5],12.6 µM (active)
same,Potency,[6],inactive
same,Potency,[3],inactive
same,Potency,[4],8.96 µM (active)
O=C(Nc1cccc(C(F)(F)F)c1)c1cc(-c2ccc(Cl)cc2)on1,Potency,[1],inactive
same,Potency,[5],inactive
same,Potency,[6],inactive
CCOC(=O)Cn1c(=O)oc2cc(S(=O)(=O)N3CCN(c4ccc(C(C)=O)cc4)CC3)ccc21,Potency,[1],7.08 µM (active)
same,Potency,[5],0.355 µM (active)
same,Potency,[6],inactive
Cc1noc2c(NCCc3ccccn3)cc(-c3ccccn3)nc12,Potency,[1],inactive
same,Potency,[5],14.1 µM (active)
COc1ccc(CNC(=O)c2cc3c(=O)n(Cc4ccc(OC)cc4)ccc3nc2C)cc1,Potency,[1],inactive
same,Potency,[5],inactive
same,Potency,[6],inactive
same,Potency,[4],inactive
O=S(=O)(Nc1ccc(O)c(NS(=O)(=O)c2ccccc2)c1)c1ccccc1,Potency,[1],inactive
same,Potency,[2],inactive
same,Potency,[3],inactive
same,Potency,[4],2.83 µM (active)
Cc1cccc(-c2ccc(C=O)cc2)c1,Potency,[1],12.6 µM (active)
same,Potency,[5],0.047 µM (active)
same,Potency,[6],39.8 µM (active)
same,Potency,[4],9.37 µM (active)
CC(C)Sc1ncc(Cl)c(C(=O)Nc2nc3ccc(S(C)(=O)=O)cc3s2)n1,Potency,[1],inactive
same,Potency,[5],inactive
same,Potency,[6],inactive
same,Potency,[4],inactive
O=C(CN1CCCN(S(=O)(=O)c2ccc(Br)cc2)CC1)Nc1cccc(C(F)(F)F)c1,Potency,[1],1.15 µM (active)
same,Potency,[5],6.47 µM (active)
same,Potency,[6],25.1 µM (active)
same,Potency,[4],1.45 µM (active)
O=C(NCc1ccc(F)cc1)c1ccc2nnc(-c3cccc(C(F)(F)F)c3)n2c1,Potency,[1],inactive
same,Potency,[5],inactive
same,Potency,[6],inactive
same,Potency,[4],inactive
O=C(Nc1ccc(N2CCOCC2)c(F)c1)Nc1nnc(-c2ccncc2)s1,Potency,[1],inactive
same,Potency,[2],inactive
same,Potency,[3],inactive
COC(=O)[C@H](Cc1ccc(OC)cc1)NC(=O)[C@@H]1CNCCN1S(=O)(=O)c1ccccc1,Potency,[1],inactive
same,Potency,[6],inactive
COc1ccc(S(=O)(=O)N2C[C@@H](Oc3ccccc3)C[C@@H]2C(=O)N2CCOCC2)cc1,Potency,[1],inactive
same,Potency,[6],inactive
COc1cc(F)ccc1-c1ccnc2nc(Cc3ccc(F)cc3)nn12,Potency,[1],inactive
same,Potency,[4],inactive
COc1ccc(NC(=O)CN(C)S(=O)(=O)c2ccc(C(=O)N3CCOCC3)s2)cc1,Potency,[1],inactive
same,Potency,[6],inactive
CC(C)N1CCc2c(sc(NC(=O)C3CC3)c2-c2nc3ccccc3s2)C1,Potency,[1],inactive
same,Potency,[6],5.65 µM (active)
same,Potency,[3],inactive
same,Potency,[4],7.98 µM (active)
Cc1ccsc1CN(C)c1ncnc2ccc(-c3ccoc3C)cc12,Potency,[1],inactive
same,Potency,[6],11.3 µM (active)
same,Potency,[3],inactive
O=C(Nc1cccnc1)c1ccco1,Potency,[1],12.7 µM (active)
same,Potency,[3],inactive
same,Potency,[4],6.34 µM (active)
Brc1ccc(-c2ccc(C3Nc4cccc5cccc(c45)N3)o2)cc1,Potency,[1],0.896 µM (active)
same,Potency,[5],7.12 µM (active)
same,Potency,[4],10.1 µM (active)
CC(C)NS(=O)(=O)c1ccc(OCC(=O)N2CCN(c3ccccc3F)CC2)cc1,Potency,[1],inactive
same,Potency,[6],inactive
CC(=O)c1ccc(NC(=O)c2cc(-c3ccc(C)s3)nc3ccccc23)cc1,Potency,[1],inactive
same,Potency,[6],inactive
CCN(CC)c1ccc(NC(=O)Nc2ccc(C(C)=O)cc2)cc1,Potency,[1],inactive
same,Potency,[6],inactive
same,Potency,[3],inactive
O=S1(=O)N=C(Sc2ccc3c(c2)OCCO3)c2ccccc21,Potency,[1],inactive
same,Potency,[3],inactive
O=C1Nc2ccccc2/C1=C\c1ccc(O)c(Cl)c1,Potency,[1],10.1 µM (active)
same,Potency,[6],10.1 µM (active)
same,Potency,[3],inactive
COC(=O)c1ccc(NC(=O)CN2CCN(c3ccc(Cl)cc3)CC2)cc1,Potency,[1],18.2 µM (active)
same,Potency,[6],18.2 µM (active)
CCN1c2cc(C(=O)Nc3ccc(C#N)cc3)ccc2C(=O)N2CCCCCC21 (stereo not given),Potency,[1],inactive
same,Potency,[4],6.47 µM (active)
O=C(NCCN1CCN(c2ccccc2)CC1)Nc1cccc(Br)c1,Potency,[1],inactive
same,Potency,[6],inactive
NC(=O)c1c(NC(=O)c2ccco2)sc2c1CCCC2,Potency,[1],8.96 µM (active)
same,Potency,[6],10.1 µM (active)
same,Potency,[3],inactive
same,Potency,[4],3.57 µM (active)
O=C1c2ccccc2NC(c2ccc(-c3cccs3)o2)N1O (stereo not given),Potency,[1],11.2 µM (active)
same,Potency,[6],7.98 µM (active)
same,Potency,[3],inactive
same,Potency,[4],6.34 µM (active)
O=C(CCC#CCSc1nnc(-c2cccc3ccccc23)o1)c1ccccc1,Potency,[1],20.1 µM (active)
same,Potency,[3],inactive
O=C1c2ccccc2NC(c2ccc(-c3cccc(F)c3)o2)N1O (stereo not given),Potency,[1],20.1 µM (active)
same,Potency,[3],inactive
same,Potency,[4],6.34 µM (active)
CC(=O)Nc1sc2c(c1-c1nc3ccccc3s1)CCN(Cc1ccccc1)C2,Potency,[1],inactive
same,Potency,[5],25.1 µM (active)
same,Potency,[3],inactive
CC(C)c1ccc(NC(=O)N2CCN(c3ccc(Cl)c(Cl)c3)CC2)cc1,Potency,[1],inactive
same,Potency,[4],inactive
CC(=O)N1CCN(c2nc(-c3ccc(Br)cc3)cs2)CC1,Potency,[1],25.1 µM (active)
same,Potency,[5],12.6 µM (active)
same,Potency,[3],inactive
same,Potency,[4],inactive
O=C(OCC#CCSc1nnc(-c2cccc3ccccc23)o1)c1ccco1,Potency,[1],6.34 µM (active)
same,Potency,[3],inactive
same,Potency,[4],6.34 µM (active)
COc1ccc(-n2cc(C(=O)Nc3cc(F)ccc3F)c3ccccc3c2=O)cc1,Potency,[1],inactive
same,Potency,[6],inactive
same,Potency,[4],11.5 µM (active)
[O-][n+]1onc(-c2ccccc2)c1CO,Potency,[1],inactive
same,Potency,[6],inactive
same,Potency,[3],inactive
N#Cc1c(-c2cccc(Br)c2)no[n+]1[O-],Potency,[1],inactive
same,Potency,[6],3.57 µM (active)
same,Potency,[3],inactive
same,Potency,[4],12.7 µM (active)
COc1ccc(N2CCN(S(=O)(=O)c3ccc4c(c3)CC(=O)N4)CC2)cc1,Potency,[1],inactive
same,Potency,[5],inactive
same,Potency,[3],inactive
same,Potency,[4],5.17 µM (active)
CC(=O)Nc1sc2c(c1-c1nc3ccccc3s1)CNCC2,Potency,[1],20.1 µM (active)
same,Potency,[3],inactive
same,Potency,[4],8.96 µM (active)
COc1ccc(C2Nc3ccccc3C(=O)N2Cc2ccco2)cc1COc1ccccc1 (stereo not given),Potency,[1],inactive
same,Potency,[5],inactive
same,Potency,[3],inactive
